From PubChem BioAssay come the findings set out here.

Each structure is given as a SMILES string. Values without a mark were called inactive. The source made the active and inactive calls.

The assay in a line: S. pombe growth modifiers, basal conditions – strain 972, OD600, 24 h, no modulator, primary screen (AID 1090).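 Also: basal condition with compound alone and no growth modifier present; test concentration not given here.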 The settings on record: S. pombe 972 growth, higher = more signal, called active from +8 up or from −8 down.
With `C=C(/C(=C/C[C@H](OC(C)=O)c1ccccc1OCCO)c1cc(C(=O)OC)ccc1OC)C(C)C`, the z-score was -1.2.

For the compound `C[N+](C)(C)CCCC[C@@H]1NC(=O)[C@H]2C[C@@H](C(=O)NCCCCCCN)[C@@H](c3ccc(O)cc3)N2C1=O`, the z-score is -1.51.

For the compound `COc1ccccc1CN1C(=O)c2ccccc2[C@](Cc2ccccc2I)(C(=O)NCC(F)(F)F)[C@@H]1c1ccc(CO)cc1`, the z-score is -0.503.

`O=C(NCc1ccccc1)[C@@H]1c2ccccc2C(=O)N(Cc2ccccc2C(F)(F)F)[C@H]1c1ccc(CO)cc1`: the z-score was 0.234.

`COC(=O)[C@H](Cc1ccccc1)N1CC(/C=C/C2CC2)=C[C@H]1[C@H](O)Cc1ccccc1`: the z-score was -3.67.

In the case of `CCOC(=O)C1=CC[C@@H](c2ccc(OCc3ccccc3)c(OC)c2)N(S(=O)(=O)c2ccc(C)cc2)[C@H]1c1ccc(SC)cc1`, the z-score is 0.236.

`COc1cccc(/C=C/C=O)c1`: the z-score is -13.2 (active).

`CC(=O)NCCCC[C@@H]1NC(=O)[C@H]2C[C@@H](C(=O)NCCCC[N+](C)(C)C)[C@@H](c3cccc(OCCO)c3)N2C1=O`: the z-score was -1.27.

As to `O=C1C2C=CC(C(O)c3ccccc3)N(Nc3ccccc3F)C2C(=O)N1c1ccccc1` (stereo not given), the z-score is 0.815.

As to `CCOC(=O)C[C@H]1[C@H](OC(=O)c2ccccc2-c2ccccc2)[C@@H](NC(=O)c2ccc(-c3ccccc3)cc2)c2cc(OCCCO)ccc2N1C(=O)c1ccc2ccccc2n1`, the z-score was 0.632.

Consider `CO[C@]12C=C(Br)[C@@H](C[C@@H]1c1cccc(C)c1)[C@@]1(CO1)C2=O`, for which the z-score was -5.17.

For `[N-]=[N+]=Nc1ccccc1[C@@H]1OC(c2ccc(OCCCO)cc2)=N[C@]1(Cc1ccccc1)C(=O)NCC(O)CO` (stereo not given in full), the z-score was -1.4.

Consider `COc1ccc([Si](C)(C)[C@@H]2[C@@H](CCn3cc([C@H](O)c4ccccc4)nn3)O[C@]3(C(=O)N(Cc4ccc(N5CCC5=O)cc4)c4ccccc43)[C@H]2C)cc1`, for which the z-score was 0.375.

Consider `C=CCC(OC(C)=O)[C@@H]1[C@@H](N(Cc2ccc(-c3cccc(C(F)(F)F)c3)o2)C(=O)c2ccc(C)cc2)c2cc(OCCCO)ccc2N1C(=O)c1ccc2ccccc2c1` (stereo not given in full), for which the z-score is 0.668.

Regarding `C=CCC(OC(C)=O)[C@@H]1[C@@H](N(Cc2cccc3ccccc23)C(=O)Cc2ccc(F)cc2)c2cc(OCCCO)ccc2N1C(=O)c1ccc2ccccc2n1` (stereo not given in full), the z-score was 0.732.

`C[C@H]1NC(=O)[C@@]23C(=O)N[C@@H](Cc4ccccc4)C2[C@H](C)[C@@]2(C)O[C@H]2C3/C=C/C/C=C\CNC(=O)[C@H](Cc2ccccc2)NC1=O` (stereo not given in full): the z-score was -0.236.

Turning to `CCCCCCCCCCC(O)C1C=CC2C(=O)N(C)C(=O)C2N1Nc1ccc([N+](=O)[O-])cc1[N+](=O)[O-]` (stereo not given), the z-score is 0.637.

For `NCCCCCCNC(=O)[C@@H]1C[C@@H]2C(=O)N[C@@H](CCCCN)C(=O)N2[C@@H]1c1cccc(OCCO)c1`, the z-score is 0.962.

`N#Cc1ccc(C(O)C2C=CC3C(=O)N(c4ccccc4)C(=O)C3N2Nc2ccccc2)cc1` (stereo not given): the z-score is -0.145.

With `CC1=C([C@H](O)CCc2ccccc2)[C@H](CO)[C@@H]2C(=O)N(C)C(=O)[C@@H]2C1`, the z-score was -0.589.

`CCOC(=O)C1=CC[C@@H](c2cccc(Cl)c2)N(S(=O)(=O)c2ccc(C)cc2)C1`: the z-score is -0.0856.

Regarding `COCCOC(=O)N1C(=O)[C@@]2(c3cc(C#Cc4ccc(OC)cc4)ccc31)[C@H](C(=O)Nc1nc3ccccc3s1)[C@H]1C(=O)O[C@H](c3ccccc3)[C@H](c3ccccc3)N1[C@@H]2c1ccc(O)cc1`, the z-score is 0.842.

In the case of `COc1ccc(C#Cc2ccc3c(c2)[C@]2(C(=O)N3)[C@H](c3ccc(O)cc3)N3[C@H](c4ccccc4)[C@H](c4ccccc4)OC(=O)[C@H]3[C@@H]2C(=O)O)cc1`, the z-score is -1.18.

As to `CC(C)C[C@@H]1NC(=O)[C@@H]2C[C@H](C(=O)NCCCCCN)[C@H](c3ccc(O)cc3)N2C1=O`, the z-score is 0.32.

In the case of `CN1C(=O)C2C=CC(C(O)c3ccc(F)cc3)N(Nc3ccccc3)C2C1=O` (stereo not given), the z-score was 1.08.

`CCC[C@@H]1C[C@@]1(CCC)[C@@H](NC(=O)OCc1ccccc1)c1ccc(-c2ccccc2)cc1`: the z-score is -15.5 (active).

In the case of `COc1ccc(NC(=O)O[C@H]2[C@H](OC(=O)Nc3ccccc3)[C@H](OC(=O)Nc3ccccc3)[C@@H](OC)O[C@@H]2CO)cc1`, the z-score was 0.887.

On to `CC(C)[Si](C#C[Si](C(C)C)(C(C)C)C(C)C)(O[C@H](C)c1cn([C@H](CO)Cc2ccccc2)nn1)C(C)C`, for which the z-score is -0.644.

Regarding `[N-]=[N+]=NCc1ccccc1[C@@H]1OC(c2ccc(OCCCO)cc2)=N[C@]1(CCS(=O)(=O)c1ccccc1)C(=O)NCC(O)CO` (stereo not given in full), the z-score was -0.741.

As for `CCC(CC)C(O)C1C=CC2C(=O)N(c3ccccc3)C(=O)C2N1Nc1ccc(C(C)C)cc1` (stereo not given), the z-score was 0.065.

In the case of `C=C(C)C1CCC(C(O)C2C=CC3C(=O)N(C)C(=O)C3N2N2CCCCC2)CC1` (stereo not given), the z-score is 0.642.

In the case of `O=C1NC(=O)C2C1C=CC(C(O)c1cccc3ccccc13)N2Nc1ccc(Cl)cc1Cl` (stereo not given), the z-score is -0.615.

As for `C=CCOC(=O)[C@H]1[C@@H]2C(=O)O[C@@H](c3ccccc3)[C@@H](c3ccccc3)N2[C@@H](c2ccc(OCCOC(=O)[C@@H]3C[C@@H]4C(=O)N[C@@H](CCCCN(C)C)C(=O)N4[C@@H]3c3ccc(O)cc3)cc2)[C@]12C(=O)Nc1ccccc12`, the z-score was -2.78.

Consider `CCOC(=O)C1=CC[C@@H](c2ccccc2C(F)(F)F)N(S(=O)(=O)c2ccc(C)cc2)[C@H]1c1ccc(C#N)cc1`, for which the z-score was 1.2.

In the case of `CCCNC(=O)[C@@H]1c2ccccc2C(=O)N(C(C)C)[C@H]1c1ccc(CO)cc1`, the z-score was 0.668.
